# Counter-ions that a name gives are not always drawn. ± gives the standard deviation of the averaged measurements. Over roughly 2,000 compounds, “relative cell viability vs DMSO, compound alone” has its median near 1.1; the lowest 2% begin near 0.29. Many of the other results were omitted from the sample, so the lowest values are more common in it than they were.
# Test system: TE10
# Assay: relative cell viability vs DMSO, compound alone (fraction); TE10 is an esophageal squamous carcinoma line; higher = less cytotoxic
# Conditions: 2 µM; 48 h
# Description: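 TE10 ESCC cells (1,000/well, 384-well plates) were treated with Selleck bioactive library compounds at 2 uM alone for 48 h. Viability was read by CellTiter-Glo and expressed relative to DMSO wells. Two technical replicates (A, B).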
row,Structure (SMILES),relative cell viability
1,C[N+]1(C)CCC(=C(c2ccccc2)c2ccccc2)CC1 [Diphemanil Methylsulfate],0.918 ± 0.097
2,OCCOCCN1CCN(C2=Nc3ccccc3Sc3ccccc32)CC1 [Quetiapine Fumarate],1.079 ± 0.0073
3,Cc1cc(/C=C2/SC(=S)NC2=O)c(C)n1-c1cccnc1 [Optovin],1.06 ± 0.031
4,C[C@@H](O)[C@H]1C(=O)N2C(C(=O)OCOC(=O)C(C)(C)C)=C(SC3CN(C4=NCCS4)C3)[C@H](C)[C@H]12 [Tebipenem Pivoxil],1.14 ± 0.037
5,C[C@@]12C[C@@]3(O)O[C@@H](O1)[C@]1(COC(=O)c4ccccc4)[C@H]3C[C@@]12O[C@@H]1O[C@H](CO)[C@@H](O)[C@H](O)[C@H]1O [Paeoniflorin],1.04 ± 0.029
6,CC(C=CC(=O)NO)=CC(C)C(=O)c1ccc(N(C)C)cc1 (configuration not stated) [Trichostatin A (TSA)],0.0876 ± 0.0041
7,CN(C)c1ccc(C(=O)NCCCCCCC(=O)NO)cc1,0.627 ± 0.043
8,COC1C(O)CC(=O)OC(C)CC=CC=CC(OC2CCC(N(C)C)C(C)O2)C(C)CC(CC=O)C1OC1OC(C)C(OC2CC(C)(O)C(O)C(C)O2)C(N(C)C)C1O (configuration not stated) [Spiramycin],1.11 ± 0.04
9,C[C@H](CCC(=O)O)[C@H]1CC[C@H]2[C@@H]3[C@@H](O)C[C@@H]4C[C@H](O)CC[C@]4(C)[C@H]3CC[C@]12C [Ursodiol],0.96 ± 0.08
10,COCCCOc1cc(C[C@@H](C[C@H](N)[C@@H](O)C[C@H](C(=O)NCC(C)(C)C(N)=O)C(C)C)C(C)C)ccc1OC [Aliskiren Hemifumarate],1.19 ± 0.037
11,COc1ccc(-c2ccc3c(N4CCOC[C@@H]4C)nc(N4CCOC[C@@H]4C)nc3n2)cc1CO,0.4942 ± 0.0022
12,N#CC(=Cc1ccc(O)c(O)c1)C(=O)NCc1ccccc1 [AG-490 (Tyrphostin B42)],1.196 ± 0.001
13,CCC[C@H](NC(=O)/C(C#N)=C/c1cccc(Br)n1)c1ccccc1 [Degrasyn (WP1130)],0.206 ± 0.019
14,C[C@H](NC(=O)/C(C#N)=C/c1cccc(Br)n1)c1ccccc1,1.14 ± 0.032
15,COc1c(C)c(C(=O)c2ccc(N)c(C(=O)O)c2)n2ccccc12,1.04 ± 0.041
16,N#C[C@@H]1C[C@@H]2C[C@@H]2N1C(=O)[C@@H](N)C12CC3CC(CC(O)(C3)C1)C2 [Saxagliptin],1.02 ± 0.083
17,O=C1c2ccccc2-c2n[nH]c3cccc1c23,1.27 ± 0.0019
18,CCN=C1N[C@@H]2[C@@H](O)[C@H](O)[C@@H](CO)O[C@@H]2S1 [Thiamet G],1.04 ± 0.037
19,OCc1ccc(-c2ccc(-c3ccc(CO)s3)o2)s1,0.0807 ± 0.0069
20,Cc1c(Cc2ccc3ccccc3n2)c2cc(F)ccc2n1CC(=O)O,1.08 ± 0.054
21,CCOC(=O)[C@H](CCc1ccccc1)N[C@H]1CCCN2CCC[C@@H](C(=O)O)N2C1=O [Cilazapril Monohydrate],1.011 ± 0.004
22,Nc1nc(Cl)nc2c1ncn2[C@@H]1O[C@H](CO)[C@@H](O)[C@@H]1F [Clofarabine],0.932 ± 0.038
23,Nc1nc(F)nc2c1ncn2[C@@H]1O[C@H](CO)[C@@H](O)[C@@H]1O [Fludarabine],0.291 ± 0.0055

row,Structure (SMILES),relative cell viability
1,Nc1nc(F)nc2c1ncn2[C@@H]1O[C@H](COP(=O)(O)O)[C@@H](O)[C@@H]1O [Fludarabine Phosphate],0.214 ± 0.058
2,Nc1ncnc2c1ncn2[C@@H]1O[C@H](CO)[C@@H](O)[C@H]1O [Adenosine],1.165 ± 0.0028
3,Nc1nc2c(ncn2[C@@H]2O[C@H](CO)[C@@H](O)[C@H]2O)c(=O)[nH]1 [Guanosine],1.06 ± 0.032
4,Nc1ncnc2c1ncn2[C@@H]1O[C@H](CO)[C@@H](O)[C@@H]1O [Vidarabine],1.08 ± 0.033
5,CCN(CC)CCOC(=O)c1ccc(N)cc1Cl [Chloroprocaine HCl],1.15 ± 0.027
6,Nc1nc2c(ncn2COC(CO)CO)c(=O)[nH]1 [Ganciclovir],1.069 ± 0.0057
7,O=C(/C=C/N1C[C@H]2C[C@@H]1CN2c1ccccn1)c1ccccc1O,1.06 ± 0.02
8,COc1ccc(-n2nc(C(N)=O)c3c2C(=O)N(c2ccc(N4CCCCC4=O)cc2)CC3)cc1 [Apixaban],1.1 ± 0.027
9,Cc1coc2c1C(=O)C(=O)c1c-2ccc2c(C)cccc12 [Tanshinone I],1.11 ± 0.051
10,CO[C@H]1/C=C/O[C@@]2(C)Oc3c(C)c(O)c4c(O)c(c(/C=N/N5CCN(C)CC5)c(O)c4c3C2=O)NC(=O)/C(C)=C\C=C\[C@H](C)[C@H](O)[C@@H](C)[C@@H](O)[C@@H](C)[C@H](OC(C)=O)[C@@H]1C [Rifampin],1.049 ± 0.003
11,O=C(/C=C\n1cnc(-c2cc(C(F)(F)F)cc(C(F)(F)F)c2)n1)NNc1cnccn1,0.2768 ± 0.0027
12,COc1cc(-c2ncn(/C=C\C(=O)OC(C)C)n2)cc(C(F)(F)F)c1,0.26 ± 0.011
13,O=C(/C=C\n1cnc(-c2cc(C(F)(F)F)cc(C(F)(F)F)c2)n1)NNc1ccccn1 [Verdinexor (KPT-335)],0.3315 ± 0.0025
14,O=C(/C=C/n1cnc(-c2cc(C(F)(F)F)cc(C(F)(F)F)c2)n1)N1CC(F)(F)C1,0.473 ± 0.06
15,CCN(CC)CCNC(=O)c1c(C)[nH]c(/C=C2\C(=O)Nc3ccc(F)cc32)c1C [Sunitinib Malate],1.11 ± 0.037
16,CCN(CC)CCNC(=O)c1c(C)[nH]c(/C=C2\C(=O)Nc3ccc(F)cc32)c1C [Sunitinib],1 ± 0.095
17,Cc1[nH]nc2ccc(-c3cncc(OC[C@@H](N)Cc4ccccc4)c3)cc12,0.5847 ± 0.0027
18,C[C@]12CC[C@H](O)CC1=CC[C@@H]1[C@@H]2CC[C@]2(C)C(n3cnc4ccccc43)=CC[C@@H]12 [Galeterone],1.06 ± 0.14
19,CO[C@H]1C[C@@H]2CC[C@@H](C)[C@@](O)(O2)C(=O)C(=O)N2CCCC[C@H]2C(=O)O[C@H]([C@H](C)C[C@@H]2CC[C@H](n3cnnn3)[C@H](OC)C2)CC(=O)[C@H](C)/C=C(\C)[C@@H](O)[C@@H](OC)C(=O)[C@H](C)C[C@H](C)/C=C/C=C/C=C/1C [Zotarolimus(ABT-578)],0.888 ± 0.073
20,CC(=O)Oc1cccc2c1C(=O)c1c(OC(C)=O)cc(C(=O)O)cc1C2=O [Diacerein],1.11 ± 0.023
21,CC1(C)C=C(CN2C/C(=C\c3ccc(F)cc3)C(=O)/C(=C/c3ccc(F)cc3)C2)C(C)(C)N1O,0.8405 ± 0.0057
22,C=CC(=O)N1CC(=Cc2ccc([N+](=O)[O-])cc2)C(=O)C(=Cc2ccc([N+](=O)[O-])cc2)C1,0.0554 ± 0.0028
23,CNC(=O)c1c(F)cccc1Nc1nc(Nc2cc3c(cc2OC)CCN3C(=O)CN(C)C)nc2[nH]ccc12,1.06 ± 0.052

row,Structure (SMILES),relative cell viability
1,CC[C@@H](C)Nc1cc(C(=O)N[C@H]2C[C@H]3CC[C@@H](C2)N3c2ccc(C(=O)C3CC3)cn2)c(C)cc1C(N)=O,0.449 ± 0.023
2,O=C(O)c1cc(/N=N/c2ccc(S(=O)(=O)Nc3ccccn3)cc2)ccc1O [Sulfasalazine],1.04 ± 0.026
3,CCc1nc(-c2cccc(C)c2)c(-c2ccnc(NC(=O)c3ccccc3)c2)s1,1.0779 ± 0.0008
4,Cc1ccc([N+](=O)[O-])cc1S(=O)(=O)N(C)/N=C/c1cnc2ccc(Br)cn12,0.287 ± 0.012
5,COc1cc(C(C)=O)ccc1O [Apocynin],1.07 ± 0.059
6,CCCCOc1c(C(=O)c2c(F)cc(C)cc2F)c[nH]c2nncc1-2,0.904 ± 0.014
7,CCOC(=O)CCNc1cc(N2CCc3ccccc3CC2)nc(-c2ccccn2)n1,0.957 ± 0.1
8,CNC[C@@H](O)c1ccc(O)c(O)c1 [L-Adrenaline],1.06 ± 0.028
9,COCC[n+]1c2c(n(Cc3cnccn3)c1C)C(=O)c1ccccc1C2=O [YM155 (Sepantronium Bromide)],0.0556 ± 0.0047
10,CC1(C)S[C@@H]2[C@H](NC(=O)[C@H](NC(=O)N3CCNC3=O)c3ccccc3)C(=O)N2[C@H]1C(=O)O [Azlocillin sodium salt],1.09 ± 0.026
11,CC(C)(OCc1nn(Cc2ccccc2)c2ccccc12)C(=O)O [Bindarit],1.1 ± 0.053
12,C=C[C@]1(C)C[C@@H](OC(=O)CS[C@@H]2C[C@H]3CC[C@@H](C2)N3C)[C@]2(C)[C@H](C)CC[C@]3(CCC(=O)[C@H]32)[C@@H](C)[C@@H]1O [Retapamulin],1.29 ± 0.028
13,CCC[C@@H]1C[C@@H](C(=O)N[C@@H]([C@H]2O[C@H](SC)[C@H](O)[C@@H](O)[C@H]2O)[C@@H](C)O)N(C)C1 [Lincomycin HCl],1.12 ± 0.073
14,CCC(=O)Nc1cccc(Oc2nc(Nc3ccc(N4CCN(C)CC4)cc3OC)ncc2Cl)c1,1.16 ± 0.059
15,Clc1ccc(Nc2nnc(Cc3ccncc3)c3ccccc23)cc1 [Vatalanib (PTK787) 2HCl],1.16 ± 0.022
16,Cc1[nH]c2ccccc2c1CCNCc1ccc(/C=C/C(=O)NO)cc1 [Panobinostat (LBH589)],0.0672 ± 0.00084
17,Cc1[nH]c2ccccc2c1CCNC(=O)c1cccs1,1.08 ± 0.069
18,CN(C)Cc1ccc(S(=O)(=O)n2ccc(/C=C/C(=O)NO)c2)cc1 [Resminostat],0.908 ± 0.028
19,COc1ccc(-c2coc3cc(O)ccc3c2=O)cc1 [Formononetin],0.901 ± 0.044
20,O=C(O)c1ccc(C=C2SC(=S)N(c3cccc(C(F)(F)F)c3)C2=O)cc1,1.04 ± 0.026
21,O=C(CCCN1CC=C(n2c(=O)[nH]c3ccccc32)CC1)c1ccc(F)cc1 [Droperidol],1.08 ± 0.044
22,Cc1ccc(S(=O)(=O)c2ccc([N+](=O)[O-])o2)cc1,0.286 ± 0.0092
23,NC(=O)N/N=C/c1ccc([N+](=O)[O-])o1 [Nitrofural],1.02 ± 0.057

row,Structure (SMILES),relative cell viability
1,COc1ccc(/C=C/C(=O)C2(C(=O)/C=C/c3ccc(OC)c(OC)c3)CCCCC2)cc1OC,0.726 ± 0.088
2,Cc1c(F)cc(C(=O)NC2CC2)cc1-c1ccc(C(=O)NCC(C)(C)C)cn1,0.959 ± 0.18
3,Cc1c(Nc2ncccc2C(=O)O)cccc1C(F)(F)F [Flunixin Meglumin],0.994 ± 0.028
4,COc1cc2c(cc1OC)CN(CCc1ccc(NC(=O)c3cccc4c(=O)c5cccc(OC)c5[nH]c34)cc1)CC2,1.03 ± 0.056
5,CNCCc1ccccn1 [Betahistine 2HCl],0.903 ± 0.18
6,COC1=CC(=O)C[C@@H](C)[C@]12Oc1c(Cl)c(OC)cc(OC)c1C2=O [Griseofulvin],1.12 ± 0.06
7,O[C@@H](COc1cccc2ncccc12)CN1CCN(C2c3ccccc3[C@@H]3[C@H](c4ccccc42)C3(F)F)CC1 (some centres not stated),1.14 ± 0.082
8,CCn1c(N)c(C(=O)NC)c(=O)c2ccc(C#CC(C)(O)COC)nc21 (configuration not stated),0.979 ± 0.17
9,Cc1nc(=O)c2cc(CN(C)c3ccc(C(=O)N[C@@H](CCC(=O)O)C(=O)O)s3)ccc2[nH]1 [Raltitrexed],1.07 ± 0.086
10,C#CCC(Cc1cnc2nc(N)nc(N)c2n1)c1ccc(C(=O)N[C@@H](CCC(=O)O)C(=O)O)cc1 (some centres not stated) [Pralatrexate],0.1336 ± 0.00088
11,CN(Cc1cnc2nc(N)nc(N)c2n1)c1ccc(C(=O)N[C@@H](CCC(=O)O)C(=O)O)cc1 [Methotrexate],0.143 ± 0.0081
12,CC(C)c1cnn2c(NCc3ccccc3)cc(NCCCCCCN)nc12,1.08 ± 0.063
13,CNC(=O)CN1CCC(Oc2cc3c(Nc4cccc(Cl)c4F)ncnc3cc2OC)CC1 [AZD8931 (Sapitinib)],1.21 ± 0.015
14,Cc1c(C(N)=O)cc([N+](=O)[O-])cc1[N+](=O)[O-] [Dinitolmide],1.0978 ± 0.00018
15,Cc1ccccc1C(C(=O)NC1CCCCC1)N(C(=O)Cn1ccnc1C)c1cccc(F)c1 (configuration not stated),0.989 ± 0.22
16,CCCCCCCCCCCCCCCC[N+](C)(C)C [Cetrimonium Bromide (CTAB)],1.05 ± 0.039
17,CC1=NN(c2ccc(C(=O)O)cc2)C(=O)C1=Cc1ccc(-c2cc(C)c(C)cc2[N+](=O)[O-])o1,1.04 ± 0.022
18,Nc1nc(CC(=O)Nc2ccc(CCNC[C@H](O)c3ccccc3)cc2)cs1 [Mirabegron],0.954 ± 0.11
19,NC(=O)c1cccc(-c2cccc(OC(=O)NC3CCCCC3)c2)c1,1.17 ± 0.024
20,CC#CC(=O)Nc1ccc2ncnc(Nc3cccc(Br)c3)c2c1,0.773 ± 0.043
21,CN(C)c1ccc(C(=C2C=CC(=[N+](C)C)C=C2)c2ccc(N(C)C)cc2)cc1 [Crystal Violet],0.278 ± 0.006
22,CN(C)C(=O)c1cc2cnc(Nc3ccc(N4CCNCC4)cn3)nc2n1C1CCCC1,1.147 ± 0.008
23,Nc1c(CC(=O)O)cccc1C(=O)c1ccc(Br)cc1 [Bromfenac Sodium],1.09 ± 0.046
